Screening data from PubChem BioAssay.
HT1080 IDH1KD tx: qHTS for induction of synthetic lethality in tumor cells producing 2HG: qHTS for the HT-1080-IDH1KD cell line; HT-1080 IDH1 knockdown viability, ATP luminescence, 48 h; Potency, µM (doses to about 46.1 µM), inactives show top-dose activity, negative = toxicity, most hits filed as cytotoxic; hit rate 2% among 360,000; AID 686971, 2013;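 note: potency is the fitted concentration of half-maximal effect; 0% = DMSO wells and -100% = cell-free medium wells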
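IDH1KD HT-1080 cells, 750/well, RPMI + 5% FBS; compound pinned after 2 h settling; 48 h, 37 °C; CellTiter-Glo luminescence; % activity normalised to DMSO and no-cell wells; curves fitted, classed by r2 and efficacy.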
IL-1B inflam inh: qHTS for Inhibitors of Inflammasome Signaling: IL-1-beta AlphaLISA Primary Screen; THP-1 LPS/ATP IL-1B secretion, AlphaLISA, 16 h; stronger effect = lower value; AID 743279, 2014; activity change, % at 57.5 µM; hit rate 4.7% among 360,000; in the data active = activity change below about -50%; inconclusive = mostly about -30% to -49%
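Secreted IL-1B measured by AlphaLISA bead assay after 16 h compound exposure of THP-1 cells; compounds (final up to 57.5 uM) added 1 h before LPS (250 ng/mL) and ATP (1.25 mM) stimulation; lower signal means less secretion.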
DT40 TDP1 CPT: qHTS for Inhibitors of human tyrosyl-DNA phosphodiesterase 1 (TDP1): qHTS in cells in presence of CPT; chicken DT40 Tdp1-/-;hTDP1 cells + 20 nM CPT, ATP luminescence, 48 h; AID 686979, 2013; Potency, µM (doses to about 46.2 µM), for inactives: top-dose activity change, negative = growth inhibition, usual class: inhibitors; hit rate 12% among 420,000; note: potency is the fitted concentration of half-maximal effect; nearly all actives have a fitted effect of over 55% in size
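Cell growth measured by CellTiter-Glo luminescence after a minimum 48 h, 37 C compound exposure with 20 nM CPT in Tdp1-knockout DT40 cells stably expressing hTDP1, seeded 400/well; qHTS titration format.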
HT1080NT lethal: qHTS for induction of synthetic lethality in tumor cells producing 2HG: qHTS for the HT-1080-NT fibrosarcoma cell line; HT-1080-NT fibrosarcoma viability, CellTiter-Glo ATP luminescence, 48 h; hit rate 1.6% among 360,000; Potency, µM (top dose mostly 46.1 µM), without a hit: at the highest dose activity, negative = less viability, actives largely listed as cytotoxic; AID 686970, 2013;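 note: NT is the 2HG producing partner of a matched IDH1 knockdown line; potency is the fitted concentration of half-maximal effect; 0% = DMSO-treated cells and -100% = media-only wells without cells; nearly all actives have a fitted effect of over 55% in size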
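Compounds were tested in concentration-response format on HT-1080-NT cells for 48 hours at 37 degrees C. Cell viability came from CellTiter-Glo luminescence; curves were classified by r2, response magnitude and activity.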
TDP1 cell noCPT: qHTS for Inhibitors of human tyrosyl-DNA phosphodiesterase 1 (TDP1): qHTS in cells in absence of CPT | hit rate 15% among 420,000 | Potency, µM (series often up to 46.2 µM), without a hit: top-dose activity change, negative = growth inhibition, actives largely listed as inhibitors | DT40 Tdp1-/- hTDP1 cells, no CPT, ATP luminescence, 48 h; note: potency is the fitted concentration of half-maximal effect; nearly all actives have a fitted effect of over 55% in size
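Compound effects on proliferation are scored in DT40 Tdp1-/-;hTDP1 cells in the absence of CPT. ATP levels (CellTiter-Glo luminescence) are recorded after a ≥48 hr, 37 °C incubation.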
* = called active by the depositor; ? = inconclusive; · = not tested or not shown; ! = repeats disagree. This is a sample that favours compounds with a hit; in the whole collection about 19% have one here. Unless noted, calls come from the whole dose curve; as a rule, active = well fitted curve in the direction sought with a large enough effect; inconclusive = small, poorly fitted or top-dose-only effect, or another doubt; inactive = no such curve, though single readings can be large; an effect the other way counts as inactive or inconclusive. Unless noted, % is set by controls: 0 for no effect and ±100 for the full control effect.

SMILES	HT1080 IDH1KD tx	IL-1B inflam inh	DT40 TDP1 CPT	HT1080NT lethal	TDP1 cell noCPT
O=S(=O)(NC1CCCC1)c1ccc(F)cc1F	9%	14	-1%	15%	-6%
COc1ccc2nc(N3CCN(C(=O)C4CC4)CC3)sc2c1	·	·	-3%	·	-25%
Cc1cc(F)cc(-c2cc(C(=O)NCc3ccccn3)[nH]n2)c1	20%	-86*	-6%	?	-5%
Cc1csc(-c2ccc3cc(Cl)cc(Cl)c3n2)n1	16%	44	2%	7%	-29%
CCOCCCn1c(SCC(=O)Nc2ccccc2Cl)nc2c(oc3ccccc32)c1=O	·	·	?	·	7.3µM*
Cc1ccc(C(=O)N/C(=C\c2ccc3c(c2)OCO3)C(=O)Nc2ccc(C(=O)O)cc2)cc1	10%	-7	-8%	4%	0%
COc1ccc(-c2cc(-c3ccc4c(c3)NC(=O)CO4)nc3c2COc2ccc(F)cc2-3)cc1	·	·	?	·	1.5µM*
O=C(NCCCn1ccnc1)C1CCN(S(=O)(=O)c2cc([N+](=O)[O-])ccc2Cl)CC1	20%	-19	11%	13%	-6%
Cc1ccc(-c2cc(C(=O)N3CC(C)CC(C)C3)c3ccccc3n2)o1 (stereo unspecified)	?	?	?	-12%	18µM*
O=c1c(OC2OC(CO)C(O)C(O)C2OC2OC(CO)C(O)C(O)C2OC2OC(CO)C(O)C(O)C2O)c(-c2ccc(O)c(O)c2)oc2cc(O)cc(O)c12 (stereo unspecified)	7%	15	15µM*	1%	21µM*
O=C(c1ccc(OC2CCN(Cc3ccccn3)CC2)cc1)N1CCCCO1	10%	37	10%	11%	3%
CCCCN(CC)CCCn1cnc2c([nH]c3ccc(Cl)cc32)c1=O	·	·	21µM*	·	21µM*
CC(=O)Nc1nnc(SCC(=O)Nc2nc(C)cs2)s1	0%	17	6%	2%	6%
O=C(CSc1nccn1Cc1ccc(F)cc1)Nc1nc2ccccc2s1	·	·	18µM*	·	23µM*
O=C(c1ccc(Cl)cc1)C1CCCN(Cc2cnn(-c3ccccc3)c2)C1 (stereo unspecified)	?	-98*	?	?	?
CN(Cc1ccccc1)C(=O)c1[nH]cnc1C(=O)N[C@@H](CCCCNC(=O)OC(C)(C)C)C(=O)OC(C)(C)C	-6%	?	16µM*	-2%	?
CC(=O)Nc1ccc(Nc2ncnc3c2cnn3-c2ccc(C)cc2C)cc1	1%	?	?	14%	-26%
CCn1c(=S)sc2c(=O)n(CC(=O)Nc3ccc(Cl)cc3)c(C)nc21	6%	-15	?	-1%	-8%
CCOC(=O)c1c(NC(=O)CSc2n[nH]c(N)n2)sc(CC)c1C	-29%	-92*	-18%	-29%	-2%
CCOc1ccccc1N(C)C(=O)C1CCCN(c2ncnc3onc(-c4ccc(F)cc4)c23)C1 (stereo unspecified)	·	·	12µM*	·	8.2µM*
O=C(COC(=O)CCOc1ccccc1)Nc1ncc(Cl)cc1Cl	10%	10	-3%	13%	14%
COc1cccc(C(=O)NCC(c2ccc(N(C)C)cc2)N2CCCC2)c1OC (stereo unspecified)	·	·	12µM*	·	?
O=C(CC1C(=O)NCCN1CC1CCCCC1)NCc1ccc(F)cc1F (stereo unspecified)	-6%	-66*	-1%	-16%	-18%
Cc1ccc(C)c(N2CCN(C(=O)c3ccc(Nc4nc5ccccc5n5nnnc45)cc3)CC2)c1	·	·	2%	·	-11%
O=C(CN1CCN(c2ccc(F)cc2)CC1)N1CCC(Cc2ccccc2)CC1	0%	-52*	?	0%	?
SMILES	HT1080 IDH1KD tx	IL-1B inflam inh	DT40 TDP1 CPT	HT1080NT lethal	TDP1 cell noCPT
CSc1nsc(SCC(=O)N2CCCc3ccccc32)n1	-7%	-6	?	3%	29µM*
COC(=O)[C@@]12C[C@@H](CC(=O)NCCC(C)C)C(=O)N(CCc3ccc(OC)c(OC)c3)C1=CCC(C)(C)C2	-27%	·	?	-15%	21µM*
COc1cc2c(NC3CCN(C)CC3)nc(N3CCCN(C)CC3)nc2cc1OCCCCCN(C)C	·	·	11µM*	·	14µM*
CCc1ccc(C2C(C(=O)Nc3ccccc3C)=C(C)Nc3nc(SCc4cccc(OC)c4)nn32)cc1 (stereo unspecified)	·	·	-5%	·	-19%
O=C(COC(=O)c1ccc[n+]([O-])c1)Nc1ccccc1OC(F)F	13%	-1	-22%	11%	-16%
COc1ccc(NC(=O)CSC2=Nc3ccccc3C3=NC(CCC(=O)NC4CCCCC4)C(=O)N23)cc1Cl (stereo unspecified)	·	·	?	·	23µM*
COc1cc(SC)ccc1C(=O)Nc1ccc(Br)cn1	20%	-10	?	27%	13µM*
COC(=O)[C@@H](NC(=O)NCCC1=CCCCC1)C(C)C	-5%	3	-18%	-5%	-7%
C=CC[n+]1ccnc2ccccc21	·	·	5µM*	·	?
CC(Sc1nc2ccccc2s1)C(=O)N1CCOCC1 (stereo unspecified)	-1%	8	4%	-2%	0%
CN(C)C(=O)CCc1ccc2c3c([nH]c2c1)[C@]1(C)[C@@H](C(=O)N2CCCCC2)C[C@H](CC(=O)NCc2cccc(C(F)(F)F)c2)C(=O)N1CC3	-15%	-25	21µM*	-9%	21µM*
